The values that follow come from PubChem BioAssay.

Experiment [1] in a line: reducers of endogenous Her2 protein level, primary screen, SKBR3 breast tumor cells, AlphaScreen, ATP viability (AID 461;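 active = Her2 level under about 52% in both replicate screens, with viability over 70% of control, limit read from the data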;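 for Her2 level: lower value means less Her2 protein in the cells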;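 for viability: percent of carrier control wells set as 100% viability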). The conditions noted are these: 18-24 h, measured here: SKBR3 viability, ATP luminescence, at 10 µM. (Alpha assays give light when donor and acceptor beads are brought close together.)
In experiment [2] the target is Receptor tyrosine-protein kinase erbB-2 (Homo sapiens) (UniProt P04626). Described as above. Conditions: 18-24 h, at 10 µM, stronger effect = lower value.
Experiment [3] in a line: SK-BR-3 cell growth inhibitors, pilot screen, 24 h, human (AID 572;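 active = viability at or below 10% of carrier control in both of two separate runs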;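 note: compound exposure lasted between 18 and 24 h rather than exactly 24 h; 100% = carrier-treated control wells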). The conditions noted are these: SK-BR-3 viability, CellTiter-Glo luminescence, at 10 µM, stronger effect = lower value. (In ATP-based viability assays light output follows the ATP content of the culture.)
Experiment [4] is described as follows: HUVEC growth inhibition – cell-based, human, primary screen (AID 575;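 active = viability at or below 30% in both replicate assays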;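 note: 100% = median of untreated cell wells with 0.1% DMSO on each plate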). Conditions: HUVEC proliferation, CellTiter-Glo luminescence, 72 h; at 10 µM; stronger effect = lower value.
The nature of experiment [5]: growth inhibitors of H69AR lung tumor, primary screen, human, duplicate replicates (AID 580;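 active = viability at or under a set limit in both replicates, limit being median viability minus 3 SD, cut at about 48% in these data, passing the limit was not always enough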;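 note: 100% = mean luminescence of untreated wells and 0% = no signal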). Conditions: H69AR lung tumor cells viability, ATP luminescence, 72 h; at 10 µM; stronger effect = lower value.
A short description of experiment [6]: reversal of MRP1-mediated doxorubicin resistance, pilot screen, H69AR cells, doxorubicin co-treatment (AID 601;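 active = viability loss from added drug above about 55%, and viability with drug at most 40%, in both replicates, limit read from the data, passing the limit was not always enough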). Conditions: CellTiter-Glo, 72 h, at 10 µM; for differential viability (reversal): stronger effect = higher value.
The nature of experiment [7]: 384-well plate pilot, post-Golgi transport modulator project, inhibition of yeast transport mutant growth (AID 636; in the data active = inhibition above about 31%). Conditions: absorbance 615 nm, about 18 h, stronger effect = higher value.
Experiment [8] can be described thus: growth suppression of yeast trafficking mutant, preliminary HTS, modulators of trafficking downstream of Golgi apparatus project, 1536-format plate, OD 615 nm (AID 637; in the data active = inhibition above about 30%). The conditions noted are these: yeast transport mutant growth, absorbance 615 nm, 18 h; stronger effect = higher value.
Experiment [9] in a line: OD615 S. cerevisiae growth inhibition, permissive medium, pilot counter-assay, permissive growth control for S. cerevisiae lifespan shortening project (AID 705;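 active = growth inhibition above 25% in both replicates, a cutoff set 3 SD above the mean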). Conditions: OD615, 24 h, at 10 µM, stronger effect = higher value.
A short description of experiment [10]: Restrictive medium S. cerevisiae growth inhibition, OD615, pilot screen of yeast lifespan reduction project, restrictive growth control (AID 706;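 active = growth inhibition above a set limit, 3 SD over mean compound inhibition, in both replicates, cut at about 43% in these data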;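 note: modified DeaD lifespan yeast strain shifted to restrictive glucose medium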). Conditions: OD615, 48 h, at 10 µM, stronger effect = higher value.
The nature of experiment [11]: viability gain of MRP-1-high H69AR cells under doxorubicin, pilot screen, MRP-1 activator project, CellTiter-Glo, duplicate (AID 807).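 Note: compound pretreatment 18-22 h then 72 h combined with doxorubicin; 0% = doxorubicin alone and 100% = vehicle without doxorubicin.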 The conditions noted are these: H69AR viability with doxorubicin, CellTiter-Glo luminescence; at 10 µM; stronger effect = higher value.
The nature of experiment [12]: growth suppression of beta-catenin knockout HCT116, pilot screen, human colon tumor cells (AID 823;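 active = cell viability at or below a set limit in both duplicate runs, the limit being the all-compound median minus 4 SD, cut at about 23% in these data, passing the limit was not always enough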;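 note: 0% = wells killed by 20 µM Hyamine and 100% = untreated DMSO cell wells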). The conditions noted are these: CellTiter-Glo, 60 h, at 10 µM, stronger effect = lower value.
Experiment [13] can be described thus: growth suppression of PTEN-deleted HCT116, pilot screen, cell-based, HCT116 clonal line, CellTiter-Glo (AID 824;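 active = viability at or below 27.92% in each of two runs, the all-compound median minus 4 SD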;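 note: 0% = 20 µM Hyamine control and 100% = vehicle cell control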). The conditions noted are these: 60 h, at 10 µM, stronger effect = lower value.
Experiment [14] in a line: inhibitors of the yeast RAM network, pilot screen, dse1pr::URA3 reporter, 5-FOA selection (AID 869;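 active = inhibition over a set limit, the all-compound mean plus 3 SD, in both replicate runs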;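 note: 0% = DMSO wells with no growth and 100% = 10 µM 1-NA-PP1 with full growth; RAM network block rescues cells from 5-FOA so hits raise OD615 growth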). Conditions: S. cerevisiae dse1pr::URA3 5-FOA growth, OD615, 2 d; at 10 µM; stronger effect = higher value; strain carries analog-sensitive mutant Cbk1 kinase.
Experiment [15] in a line: RAM signaling pathway blockade in yeast – S. cerevisiae, Pdr1DBD-CYC8 efflux-inhibited sensitized strain, primary screen (AID 1298;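 active = RAM network inhibition above 8.4% in each of two replicates, 3 SD over the compound average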;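 note: 0% = DMSO untreated cells without growth and 100% = 10 µM 1-NA-PP1 full growth; higher means more yeast growth rescued from 5-FOA killing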). The conditions noted are these: S. cerevisiae cbk1-as DSE1-URA3 strain, 5-FOA growth OD615, 2 d; at 50 µM; stronger effect = higher value.
Where [16] appears, read: H69AR cells + 2 uM doxorubicin, measured here: viability with 2 uM doxorubicin, stronger effect = lower value.
Setting [17] is: H69AR cells, compound alone cytotoxicity.

Records with an inconclusive call do not appear. The source made the active and inactive calls.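 Rule for the calls, unless noted: active = viability increase at or above a cutoff of the median across tested compounds plus 3 SD (cut at about 8.5% in these data, passing the limit was not always enough); inconclusive = some gains above the cutoff, reason not given; inactive = the rest.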

Broadly, the viability is a read-out of living cells in per cent, often relative to untreated cells. For orientation: inhibition means the relative decrease from the control value, in per cent.

Sequence of Receptor tyrosine-protein kinase erbB-2 (Homo sapiens) (P04626 whole entry, looked up): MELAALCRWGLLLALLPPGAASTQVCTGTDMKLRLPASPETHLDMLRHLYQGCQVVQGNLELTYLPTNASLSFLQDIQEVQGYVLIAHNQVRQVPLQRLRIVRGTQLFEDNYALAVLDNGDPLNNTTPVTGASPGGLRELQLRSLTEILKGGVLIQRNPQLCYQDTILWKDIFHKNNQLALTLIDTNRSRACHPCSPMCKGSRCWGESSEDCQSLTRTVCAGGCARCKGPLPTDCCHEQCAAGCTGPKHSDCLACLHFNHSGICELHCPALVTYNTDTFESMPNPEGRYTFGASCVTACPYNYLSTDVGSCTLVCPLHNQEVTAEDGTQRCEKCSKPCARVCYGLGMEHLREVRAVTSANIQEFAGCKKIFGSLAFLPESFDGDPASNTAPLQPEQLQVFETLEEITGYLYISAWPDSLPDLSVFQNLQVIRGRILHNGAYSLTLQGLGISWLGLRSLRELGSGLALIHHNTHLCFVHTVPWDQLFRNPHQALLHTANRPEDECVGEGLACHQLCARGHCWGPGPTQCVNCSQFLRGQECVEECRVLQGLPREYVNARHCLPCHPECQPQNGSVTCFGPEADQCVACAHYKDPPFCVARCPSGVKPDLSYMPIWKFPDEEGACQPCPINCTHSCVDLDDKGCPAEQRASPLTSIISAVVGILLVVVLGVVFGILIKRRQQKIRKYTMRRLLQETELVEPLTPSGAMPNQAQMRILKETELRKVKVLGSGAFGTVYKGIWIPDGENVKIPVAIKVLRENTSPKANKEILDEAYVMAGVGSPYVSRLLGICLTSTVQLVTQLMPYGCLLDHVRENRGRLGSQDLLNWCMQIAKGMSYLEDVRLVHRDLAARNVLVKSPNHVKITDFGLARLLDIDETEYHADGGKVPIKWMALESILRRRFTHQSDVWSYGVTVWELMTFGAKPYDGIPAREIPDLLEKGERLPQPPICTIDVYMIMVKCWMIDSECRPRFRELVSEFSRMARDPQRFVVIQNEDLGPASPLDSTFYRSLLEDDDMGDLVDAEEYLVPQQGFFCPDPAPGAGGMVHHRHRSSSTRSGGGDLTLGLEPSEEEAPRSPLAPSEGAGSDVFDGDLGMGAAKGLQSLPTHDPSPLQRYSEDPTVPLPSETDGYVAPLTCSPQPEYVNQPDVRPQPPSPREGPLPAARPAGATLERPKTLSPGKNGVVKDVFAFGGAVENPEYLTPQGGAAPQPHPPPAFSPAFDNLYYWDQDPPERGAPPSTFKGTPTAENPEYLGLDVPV

As to `O=C(CCN1C(=O)c2ccccc2C1=O)NCCN1CCOCC1`, the viability in experiment [1] is 105%; in experiment [3], 105% (inactive); in experiment [4], 86.3% (inactive); in experiment [5], 95.3% (inactive); in [6] (setting [16]), 101%; in experiment [6] (setting [17]), 95.3%. Also, the viability is 93.8% (inactive) in experiment [12] and 104% (inactive) in experiment [13]. Besides, the Her2 level in [2] is 119% (inactive). Also, the differential viability (reversal) in [6] (H69AR cells + 2 uM doxorubicin) is -5.16% (inactive). The inhibition in [7] is 1.95% (inactive); in experiment [8], -9.5% (inactive); in [14], 0.42% (inactive). In addition, the growth inhibition in experiment [9] is -11.9% (inactive); in experiment [10], -6.59% (inactive). The viability increase in experiment [11] is 0.61% (inactive). In addition, the RAM network inhibition in experiment [15] is 2.35% (inactive).
With `CCC(C)NC(=O)c1cc(CC(C)C)on1` (stereo not given), the viability in experiment [1] is 84%; in experiment [3] it was 84% (inactive); in [4], 95.5% (inactive); in experiment [5], 83.6% (inactive); in experiment [6] (setting [16]), 94.7%; in [6] (setting [17]) it was 83.6%. Besides, the viability is 102% (inactive) in [12] and 103% (inactive) in experiment [13]. Besides, the Her2 level in experiment [2] was 111% (inactive). The differential viability (reversal) in [6] (H69AR cells + 2 uM doxorubicin) was -11.1% (inactive). The inhibition is -0.26% (inactive) in experiment [7], 18.3% (inactive) in experiment [8] and -0.07% (inactive) in experiment [14]. The growth inhibition in [9] was -2.93% (inactive); in experiment [10], -0.685% (inactive). Also, the viability increase in experiment [11] is 1.13% (inactive). Besides, in experiment [15], the RAM network inhibition was 2.69% (inactive).
For the compound `COc1ccccc1N1CCN(CC(O)c2ccc3cc[nH]c3c2)CC1` (stereo not given), the viability was 99% in experiment [1]; 99% (inactive) in [3]; 95.6% (inactive) in experiment [4]; 88.8% (inactive) in experiment [5]; 77.4% in [6] (setting [16]); 88.8% in [6] (setting [17]). Besides, the viability was 60.7% (inactive) in experiment [12] and 61.7% (inactive) in experiment [13]. The Her2 level in [2] is 112% (inactive). In [6] (H69AR cells + 2 uM doxorubicin), the differential viability (reversal) is 11.4% (inactive). Moreover, the inhibition in experiment [7] was -3.33% (inactive); in experiment [8], 2.46% (inactive); in experiment [14], 1.87% (inactive). In addition, the growth inhibition was 3.54% (inactive) in experiment [9] and 5.26% (inactive) in experiment [10]. Further, the viability increase in [11] is -4.68% (inactive). Besides, the RAM network inhibition in experiment [15] was 1.54% (inactive).
With `Cc1nn(C(=O)c2ccoc2C)c(N)c1-c1ccccc1`, the viability in [1] was 101%; in experiment [3], 101% (inactive); in experiment [4] it was 85.9% (inactive); in [5] it was 92.1% (inactive); in experiment [6] (setting [16]) it was 79.5%; in experiment [6] (setting [17]), 92.1%. In addition, the viability was 78.8% (inactive) in experiment [12] and 84.3% (inactive) in experiment [13]. Besides, in [2], the Her2 level is 88.5% (inactive). In addition, the differential viability (reversal) in [6] (H69AR cells + 2 uM doxorubicin) is 12.6% (inactive). For the same compound, the inhibition in [7] was -6.27% (inactive); in [8] it was -2.33% (inactive); in experiment [14] it was 1.68% (inactive). For the same compound, the values for the growth inhibition in experiment [9] and in experiment [10] were 13% (inactive) and 10.9% (inactive), respectively. In addition, the viability increase in experiment [11] is 2.64% (inactive). Also, the RAM network inhibition in experiment [15] is 7.07% (inactive).
`NC(=O)C1CCN(C(=O)c2cc3n(n2)C(C(F)(F)F)CC(c2ccco2)N3)CC1` (stereo not given): the viability in experiment [1] was 84%; in [3], 84% (inactive); in experiment [4], 104% (inactive); in experiment [5] it was 85% (inactive); in [6] (setting [16]), 85.8%; in [6] (setting [17]), 85%. The viability is 97% (inactive) in [12] and 97.4% (inactive) in experiment [13]. For the same compound, the Her2 level in experiment [2] is 99.5% (inactive). Further, the differential viability (reversal) in [6] (H69AR cells + 2 uM doxorubicin) was -0.83% (inactive). In addition, the inhibition in experiment [7] is -0.93% (inactive); in experiment [8], -4.67% (inactive); in experiment [14] it was 2.2% (inactive). Further, the values for the growth inhibition in [9] and in [10] were -7% (inactive) and -1.27% (inactive), respectively. In addition, the viability increase in [11] is -1.57% (inactive). In addition, the RAM network inhibition in experiment [15] is 0.98% (inactive).
